Laboratory results taken from PubChem BioAssay (NCI).
This is part of a sample that, as a whole, favours compounds with a hit. Of some 83,000 tested, about 20% had one in any assay.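 Method: cells in 96-well plates; compound added at one concentration; 48 h incubation; percent growth measured; values under 10 scored active.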 Active and inactive are the calls of the source.

What was measured:
Assay in all cases: NCI-60 one-dose screen, 48 h (100 = growth as untreated, 0 = no growth, -100 = all killed)
Settings in all cases: 10 µM unless noted
[1] = test system: NCI-H23 lung
[2] = test system: NCI-H226 lung
[3] = test system: NCI-H322M lung
[4] = test system: HOP-62 NSCLC
[5] = test system: NCI-H460 lung
[6] = test system: NCI-H522 lung
[7] = test system: A549/ATCC NSCLC
[8] = test system: 786-0 renal
[9] = test system: COLO 205 colon
[10] = test system: DU-145 prostate
[11] = test system: K-562 leukemia
[12] = test system: MDA-MB-231 breast
[13] = test system: RXF 393 renal
[14] = test system: SF-268 CNS
[15] = test system: SF-295 CNS
[16] = test system: SF-539 CNS
[17] = test system: UACC-257 melanoma
[18] = test system: M14 melanoma
[19] = test system: MALME-3M melanoma

Measured: growth

CC1(C)NCCC[C@]2(C)[C@H]3C/C(=N\O)C4[C@@H]5C[C@@](C)(CO)CC[C@]5(C)CC[C@@]4(C)[C@]3(C)CC[C@@H]12 (stereo not given in full)
inactive: [1] 94.2% | [2] 94.3% | [3] 101% | [4] 111% | [5] 100% | [6] 97.4% | [7] 95.3% | [8] 98.4% | [9] 103% | [10] 106% | [11] 80.7% | [12] 93.7% | [13] 91.5% | [14] 87.6% | [15] 100% | [16] 97.8% | [17] 102% | [18] 101%

Nc1ncc(-c2ccc3ncnc(N4CCc5cc(F)c(Cl)cc54)c3c2)cn1
active: [8] 3.19% | [12] 0.108% | [13] -47.5% | [16] 8.74%
inactive: [1] 31.7% | [2] 20.7% | [3] 23% | [4] 19.6% | [5] 23% | [7] 10.4% | [9] 39.9% | [10] 10.8% | [11] 34.6% | [19] 33.6% | [14] 16.9% | [15] 13.2% | [17] 50.6% | [18] 33.8%

N#Cc1ccccc1Cn1c2nc(=N)c3ccccc3c-2nc2ccccc21
active: [9] 3.63%
inactive: [1] 52.4% | [2] 61.3% | [3] 66% | [4] 62.2% | [5] 22.1% | [6] 59.7% | [7] 44.3% | [8] 80.3% | [10] 60.3% | [12] 41.8% | [13] 54.3% | [14] 74.3% | [15] 52% | [16] 82.6% | [17] 41.8% | [18] 70%

COc1ccc(C2CC(c3cccc(Nc4nc(Cl)nc5cc(OC)c(OC)cc45)c3)=Nc3c(N)nc(N)nc3N2)cc1 (stereo not given)
active: [11] 4.51%
inactive: [1] 81.6% | [2] 84.8% | [3] 91.5% | [4] 53.4% | [5] 61.9% | [6] 78.6% | [7] 82.3% | [8] 71.4% | [9] 96.4% | [10] 88.8% | [12] 87% | [13] 76.3% | [14] 86.5% | [15] 60.1% | [16] 91.9% | [17] 106% | [18] 93.5%

NC(N)=Nc1ccc(Oc2cccc(Nc3ccc(Cl)c(C(F)(F)F)c3)c2)cn1
active: [1] -65.6% | [2] -48.8% | [3] -25.9% | [4] -51.2% | [5] -76.2% | [6] -59.5% | [7] -24.1% | [8] -46.3% | [9] -75.9% | [10] -93.4% | [11] -43.5% | [12] -58.1% | [13] -3.9% | [15] -84.7% | [17] -26.1% | [18] -62.4%
inactive: [14] 17.7% | [16] 15.9%

NC(N)=Nc1ccc(Oc2cccc(Nc3ccc(Cl)cc3)c2)cn1
inactive: [1] 29.1% | [2] 29.6% | [7] 24.8% | [8] 35.4% | [12] 10.7% | [14] 41.3% | [16] 73.3% | [17] 28.4% | [18] 42.2%
active: [3] -3.11% | [4] -21.3% | [5] -72.6% | [6] -30.1% | [9] -64.4% | [10] -18.1% | [11] -68.5% | [13] 1.19% | [15] -75.1%

O=C(CN1CCN(c2cc(=O)n(-c3ccccc3)c3ccccc23)CC1)Nc1nc(-c2ccc(Cl)cc2)cs1
inactive: [1] 49.8% | [2] 47.4% | [3] 89.1% | [4] 65.8% | [5] 54.8% | [6] 56.3% | [7] 52.6% | [8] 67.6% | [9] 57.3% | [10] 61.6% | [11] 24.2% | [12] 74.7% | [13] 67% | [14] 54.5% | [15] 62.6% | [16] 76.1% | [17] 28% | [18] 55.1%

COc1cc(-c2nc3sccn3c2-c2ccnc(S(C)(=O)=O)n2)ccc1F
active: [19] 4.8%
inactive: [1] 92.4% | [2] 94.5% | [3] 89.3% | [4] 108% | [5] 100% | [6] 93.4% | [7] 94.2% | [8] 102% | [10] 102% | [11] 89.6% | [12] 87% | [13] 84.5% | [14] 100% | [15] 98.6% | [16] 91.5% | [17] 96.1% | [18] 97.9%

CCNC(=O)N1CCc2cc(OC)c(OCCc3ccc(OC)c(N)c3)cc2C1c1cc(C)c(C)cc1C (stereo not given)
active: [5] 4.34% | [6] 5.26%
inactive: [1] 41.8% | [2] 44.7% | [3] 53.6% | [4] 34.2% | [7] 19.6% | [8] 23.3% | [10] 38.7% | [11] 20.5% | [19] 45.5% | [12] 53.1% | [13] 22.5% | [14] 40.7% | [15] 18.3% | [16] 26.4% | [17] 50% | [18] 27.9%

COc1cc(OC)c(S(N)(=O)=O)cc1C(C)=O
inactive: [1] 106% | [2] 103% | [3] 109% | [4] 113% | [5] 107% | [6] 103% | [7] 104% | [8] 101% | [9] 119% | [10] 108% | [19] 109% | [12] 101% | [13] 121% | [14] 104% | [15] 100% | [16] 101% | [17] 102% | [18] 109%

COc1cc(OC)cc(C(=O)Nc2sc3c(c2C(N)=O)CCC(=O)C3)c1
active: [6] 5.02%
inactive: [1] 19.1% | [2] 86% | [3] 98.6% | [4] 60% | [5] 57.9% | [7] 95.8% | [8] 85% | [9] 47.2% | [10] 99.4% | [12] 52.4% | [13] 85.1% | [14] 30.7% | [15] 65.3% | [16] 16.6% | [17] 53.2% | [18] 22.9%

CC(C)(C)c1ccc(C(=O)Nc2sc3c(c2C(N)=O)CC/C(=N\O)C3)cc1
inactive: [2] 17.5% | [3] 56.9% | [4] 51.9% | [7] 24.1% | [8] 27.5% | [10] 42.2% | [12] 14.1% | [14] 32% | [15] 16.8% | [16] 21.6% | [18] 25%
active: [1] 7.05% | [5] 4.25% | [6] -2.43% | [11] 7.83% | [13] -14.3% | [17] 5.76%

O=C(CCn1c[n+](CC(=O)c2ccc(F)cc2)c2ccccc21)Nc1cccc2cccnc12
inactive: [1] 83.4% | [2] 78.1% | [3] 93.9% | [4] 85.7% | [5] 88.3% | [6] 67.5% | [7] 102% | [8] 102% | [9] 55.7% | [10] 96.6% | [11] 58.5% | [12] 57.4% | [13] 92.7% | [14] 78.6% | [15] 99.2% | [16] 89.6% | [17] 47.6% | [18] 79.8%

Cc1cc(-c2ccc(Cl)cc2)n(Cc2nnc(SCC(=O)Nc3ccc(S(N)(=O)=O)cc3)n2-c2ccc([N+](=O)[O-])cc2)n1
inactive: [1] 90.2% | [2] 85.1% | [3] 96% | [4] 104% | [5] 67.1% | [6] 90% | [7] 84.3% | [8] 109% | [10] 101% | [11] 64.3% | [19] 92.9% | [12] 93.3% | [13] 75.9% | [14] 95.6% | [15] 73.4% | [16] 97% | [17] 98.5% | [18] 85.5%

CCc1cccc2c3c(sc12)C(c1ccc(Cl)cc1)C(C#N)=C(/N=C/c1ccc(Cl)cc1)O3 (stereo not given)
active: [5] 7.17% | [13] -31% | [15] -22.7% | [16] -7.57% | [18] 1.34%
inactive: [1] 17.1% | [2] 53.3% | [3] 37.3% | [4] 37% | [6] 10.8% | [7] 33.8% | [8] 39.5% | [9] 16.7% | [10] 12.1% | [11] 10% | [12] 33.8% | [14] 58.3% | [17] 60.4%

COc1cccc(C(=O)Nc2cccc(C#Cc3cccc4[nH]nc(N)c34)c2)c1
inactive: [1] 66.7% | [2] 49.2% | [3] 84.2% | [4] 63.4% | [5] 44.8% | [6] 21.1% | [7] 51.1% | [8] 80.2% | [9] 67.6% | [10] 70.8% | [19] 79.4% | [12] 38.6% | [14] 53% | [15] 54.9% | [16] 36.1% | [17] 82.8% | [18] 32.6%
active: [13] -19.5%
